Rows were chosen to be rich in hits. Some 4.1% of all compounds tested hit in one or more screens of this group.
ssDAF12 agonist – activates DAF-12 receptor from parasite S. stercoralis; HEK293 ssDAF-12/GRIP1 lit1-tk-luc reporter, luminescence; % of 3 µM dafachronic acid response; activation, % at 6.8 µM; 370,000 tested, 1% active;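 active means activation above the mean over all tested compounds plus 3 SD, cut at about 0.9% in these data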;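 further: 0% = DMSO-only wells and 100% = 3 µM delta7-dafachronic acid wells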
hcDAF-12 act – activators of H. contortus DAF-12 nuclear receptor; HEK293 hcDAF-12 lit1-tk-luc reporter, luminescence; 0% DMSO, 100% Δ7-dafachronic acid; activation, % at 6.8 µM; 370,000 tested, 1.4% active;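 active means activation above the mean of all tested compounds plus 3 SD, cut at about 5.5% in these data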;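 further: 100% = response to 3 µM Δ7-dafachronic acid high control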
hgDAF12 agonist – activates the H. glycines DAF-12 receptor ligand-binding domain; HEK293 GAL4-hgDAF12 UAS-luciferase reporter, agonist luminescence; normalized to butyrate control; activation, % at 6.8 µM; 370,000 tested, 1.8% active; AID 687014;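 active means activation above a cutoff set at the mean of all screened compounds plus 3 SD, cut at about 10% in these data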;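 further: 0% = DMSO wells and 100% = sodium butyrate wells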
DAX1 inh-1 – inhibitors of DAX1 repression of SF-1 activated StAR promoter | 370,000 tested, 1.1% active | AID 652010 | inhibition, % at 6.8 µM | HEK293T StAR-luciferase reporter, SF-1/DAX-1 repression relief;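 active means inhibition above the mean over all tested compounds plus 3 SD, cut at about 3.6% in these data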;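 further: 0% = DAX-1 cells with DMSO and 100% = cells lacking DAX-1 with DMSO; higher inhibition means more luminescence from relief of DAX-1 repression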
DAX1 inh-2 – NR0B1 (DAX1) inhibition; 340,000 tested, 0.99% active; AID 504766; inhibition, % at 6.75 µM; HEK293 Gal4-DAX1 luciferase reporter, luminescence;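 active means inhibition above the mean over all tested compounds plus 3 SD, cut at about 4.2% in these data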;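 further: 0% = DAX1-transfected cells with DMSO and 100% = empty-vector control cells with DMSO; inhibition shows as a rise in luminescence from relieved DAX1 repression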
Target sequence (P51843 207-470 limits assumed): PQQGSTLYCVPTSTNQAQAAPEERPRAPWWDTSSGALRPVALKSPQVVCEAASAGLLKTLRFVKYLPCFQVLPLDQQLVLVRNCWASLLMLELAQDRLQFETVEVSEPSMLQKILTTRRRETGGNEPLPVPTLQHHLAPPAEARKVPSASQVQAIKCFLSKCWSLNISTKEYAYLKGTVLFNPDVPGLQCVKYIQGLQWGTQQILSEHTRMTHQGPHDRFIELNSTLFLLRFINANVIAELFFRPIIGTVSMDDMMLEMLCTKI
* hit, by the source's call.

Results for C[C@@H]1ON(C)[C@H]2C[C@H]3c4cc(-c5cccc(Cl)c5)ccc4CCN3C[C@@H]12 ?
ssDAF12 agonist: -1; hcDAF-12 act: -1; hgDAF12 agonist: -1; DAX1 inh-1: -1

How did CSc1nc(C)cc(Oc2ccc(=O)[nH]n2)n1 do in these assays?
ssDAF12 agonist: -1; hcDAF-12 act: 0; hgDAF12 agonist: -3; DAX1 inh-1: 0; DAX1 inh-2: 5.8*

How did C/C(=N\NC(=O)c1ccccc1)c1ccc(NC(=O)c2cccs2)cc1 do in these assays?
ssDAF12 agonist: -2; hcDAF-12 act: 0; hgDAF12 agonist: 0; DAX1 inh-1: 1; DAX1 inh-2: 0

What do the screens show for `C/C(CCc1ccco1)=N\NC(=O)CNc1c(Br)cc(Br)cc1Br`?
ssDAF12 agonist: -1; hcDAF-12 act: 0; hgDAF12 agonist: 2; DAX1 inh-1: 0; DAX1 inh-2: 6.8*

What do the screens show for `CC(CNc1nc2ccc(Cl)cc2n2cnnc12)c1ccccc1` (centres undefined)?
ssDAF12 agonist: -2; hcDAF-12 act: -2; hgDAF12 agonist: -2; DAX1 inh-1: 0; DAX1 inh-2: 5.5*

What do the screens show for `O=C(c1cccnc1Cl)N1CCC(Oc2cccnc2)CC1`?
ssDAF12 agonist: -1; hcDAF-12 act: -1; hgDAF12 agonist: 2; DAX1 inh-1: 1

How did O=C(CSc1nc2ccsc2c(=O)n1NC(=O)c1ccccc1)Nc1nccs1 do in these assays?
ssDAF12 agonist: 0; hcDAF-12 act: 1; hgDAF12 agonist: 11*; DAX1 inh-1: 1; DAX1 inh-2: 1

Results for COC(=O)C1=C(C)N(C)C(=NCc2ccc3c(c2)OCO3)NC1c1cccc(F)c1 (centres undefined) ?
ssDAF12 agonist: -1; hcDAF-12 act: 1; hgDAF12 agonist: 0; DAX1 inh-1: 1

Results for Cc1cc(/C=C2\C(=N)N3N=CSC3=NC2=O)c(C)n1Cc1ccccc1 ?
ssDAF12 agonist: 0; hcDAF-12 act: 3; hgDAF12 agonist: 7; DAX1 inh-1: 2; DAX1 inh-2: 5.4*

How did O=C(/C=C/c1ccccc1)Nc1cc(S(=O)(=O)N2CCOCC2)ccc1N1CCOCC1 do in these assays?
ssDAF12 agonist: -1; hcDAF-12 act: -1; hgDAF12 agonist: 1; DAX1 inh-1: 0; DAX1 inh-2: 4.5*

What do the screens show for `C=CCOC(=O)N1CCN(C(=O)c2ccc3c(c2)nc(C)n3C2CCCC2)CC1`?
ssDAF12 agonist: -1; hcDAF-12 act: -1; hgDAF12 agonist: -3; DAX1 inh-1: 0

How did COc1ccc(CC(=O)Nc2sccc2C#N)cc1S(=O)(=O)N1CCOCC1 do in these assays?
ssDAF12 agonist: 0; hcDAF-12 act: 6.0*; hgDAF12 agonist: 7; DAX1 inh-1: 0; DAX1 inh-2: 0

What do the screens show for `COc1ccc(S[C@]2(C(=O)N3CCN(C(C)=O)CC3)CC(=O)N(C(=O)C3CC3)[C@@H]2c2ccc(OC)cc2)cc1`?
ssDAF12 agonist: 0; hcDAF-12 act: -2; hgDAF12 agonist: -2; DAX1 inh-1: -2

Results for COc1ccc(OCC(=O)Nc2c(Cl)ccc3nsnc23)cc1 ?
ssDAF12 agonist: -1; hcDAF-12 act: 6.2*; hgDAF12 agonist: 0; DAX1 inh-1: -1; DAX1 inh-2: 1

What do the screens show for `O=C(CSc1nnc(-c2ccccc2Br)o1)N1CCOCC1`?
ssDAF12 agonist: 0; hcDAF-12 act: 4; hgDAF12 agonist: 8; DAX1 inh-1: 1; DAX1 inh-2: 3

What do the screens show for `O=C(CSc1ccccc1F)Nc1ccc(N2CCOCC2)cc1`?
ssDAF12 agonist: -1; hcDAF-12 act: 1; hgDAF12 agonist: 12*; DAX1 inh-1: -3; DAX1 inh-2: 1

Results for Cc1cc(NC(=O)CSc2nnc(CNC(=O)c3ccccc3)o2)no1 ?
ssDAF12 agonist: -1; hcDAF-12 act: 1; hgDAF12 agonist: 0; DAX1 inh-1: 2; DAX1 inh-2: 0

Results for COc1ccc(-c2nnc(SCC(=O)N3CCN(c4ccccc4)CC3)o2)cc1OC ?
ssDAF12 agonist: -1; hcDAF-12 act: 0; hgDAF12 agonist: 1; DAX1 inh-1: 0; DAX1 inh-2: 6.2*

How did CC(C)CN1C(=O)C[C@]2(C(=O)N(C)c3ccc(NC(=O)c4cc(F)ccc4F)cc32)C1c1ccccc1 (some centres undefined) do in these assays?
ssDAF12 agonist: -1; hcDAF-12 act: 3; hgDAF12 agonist: 1; DAX1 inh-1: -1

How did CC(=O)n1cc(/C=N/NC(=O)c2ccccc2O)c2ccccc21 do in these assays?
ssDAF12 agonist: 0; hcDAF-12 act: 2; hgDAF12 agonist: 5; DAX1 inh-1: 0; DAX1 inh-2: 5.0*

Results for O=C(CC(=O)c1ccccc1O)c1cccc(F)c1 ?
DAX1 inh-2: 0

How did Cc1ccc(C(=O)N2CCC(Oc3cccnc3)CC2)cc1 do in these assays?
ssDAF12 agonist: -1; hcDAF-12 act: -1; hgDAF12 agonist: -5; DAX1 inh-1: 0

How did CN(Cc1ccccc1)S(=O)(=O)c1cccc(C(=O)OCc2ccccc2Cl)c1 do in these assays?
ssDAF12 agonist: -1; hcDAF-12 act: 2; hgDAF12 agonist: -1; DAX1 inh-1: 1

How did CCc1ccc2nc(NC(=O)CN3C(=O)NC4(CCCC4)C3=O)sc2c1 do in these assays?
ssDAF12 agonist: 1; hcDAF-12 act: 2; hgDAF12 agonist: 11*; DAX1 inh-1: 1; DAX1 inh-2: 0

Results for COc1ccc(NC(=O)CSc2nnc(-c3ccc(F)cc3)o2)cn1 ?
ssDAF12 agonist: 0; hcDAF-12 act: 1; hgDAF12 agonist: 9; DAX1 inh-1: 4.0*; DAX1 inh-2: 2

Results for Cn1c(C(=O)NCc2ccc3c(c2)OCO3)cc2sccc21 ?
ssDAF12 agonist: -1; hcDAF-12 act: 6.2*; hgDAF12 agonist: 1; DAX1 inh-1: -1; DAX1 inh-2: 0

Results for CC(=O)c1cccc(Nc2ccc(-c3ccccc3F)nn2)c1 ?
ssDAF12 agonist: -1; hcDAF-12 act: 4; hgDAF12 agonist: 9; DAX1 inh-1: 3.8*; DAX1 inh-2: 0

What do the screens show for `CCc1ccc(S(=O)(=O)Nc2c(C)nc3nc[nH]n3c2=O)cc1`?
ssDAF12 agonist: -1; hcDAF-12 act: -1; hgDAF12 agonist: -1; DAX1 inh-1: 0; DAX1 inh-2: 8.0*

Results for Cc1cccc(OC(C)CCN2CCC(C(O)(c3ccccc3)c3ccccc3)CC2)c1 (centres undefined) ?
ssDAF12 agonist: -1; hcDAF-12 act: 3; hgDAF12 agonist: -3; DAX1 inh-1: 0

What do the screens show for `C[C@]12Cc3ccccc3C1CC1=N[C@@H](c3ccccn3)O[C@@]13C[C@@H]2C(=O)N3C1CCN(Cc2ccccc2)CC1` (some centres undefined)?
ssDAF12 agonist: -1; hcDAF-12 act: 1; hgDAF12 agonist: 2; DAX1 inh-1: 1

How did COc1ccc(S[C@]2(C(=O)N3CCOCC3)CC(=O)N(C(=O)Nc3ccc(C)c(Cl)c3)[C@@H]2c2ccc(OC)cc2)cc1 do in these assays?
ssDAF12 agonist: -1; hcDAF-12 act: -2; hgDAF12 agonist: 2; DAX1 inh-1: -2

Bioassay records as filed in PubChem.
